Drawing on PubChem BioAssay (EPA / NIEHS), this text covers outcome for 39 compounds.

Inconclusive results are not listed. The source made the active and inactive calls. Rule for the calls: active = hit-call score of the fitted dose curve at least 0.9, where 1 is the maximum; inconclusive = response in the unintended direction; inactive = score below 0.9.

Glyceraldehyde-3-phosphate dehydrogenase (Homo sapiens), sequence (P04406 whole entry, looked up): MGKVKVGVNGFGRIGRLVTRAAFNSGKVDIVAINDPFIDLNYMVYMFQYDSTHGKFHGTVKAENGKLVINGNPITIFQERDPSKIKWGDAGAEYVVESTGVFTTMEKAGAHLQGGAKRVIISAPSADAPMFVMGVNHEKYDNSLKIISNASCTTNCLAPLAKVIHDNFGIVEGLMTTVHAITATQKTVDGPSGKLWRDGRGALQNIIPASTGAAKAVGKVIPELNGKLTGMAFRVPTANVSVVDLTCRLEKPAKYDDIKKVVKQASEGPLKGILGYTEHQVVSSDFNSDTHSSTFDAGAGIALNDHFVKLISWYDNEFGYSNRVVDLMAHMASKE

Read-out in this assay: Glyceraldehyde-3-phosphate dehydrogenase (Homo sapiens) (UniProt P04406)
The experiment in a line: CLD_GAPDH_6hr: CellzDirect (CLD) Gene Expression Assay for Baseline Control (Glyceraldehyde 3-phosphate dehydrogenase) at 6 hours (AID 2283681).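 Note: active means increased signal relative to DMSO vehicle.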 The procedure: CLD_6hr is a cell-based, multiplexed-readout assay that uses hepatocyte, a human liver primary cell, with measurements taken at 6 hours after chemical dosing in a 96-well plate.CLD_GAPDH_6hr is one of 16 assay component(s) measured or calculated from the CLD_6hr assay. It is designed to make measurements of mRNA induction, a form of inducible reporter, as detected with chemiluminescence signals by Quantitative Nuclease Protection Assay (qNPA) technology.Data from the assay component CLD_GAPDH_6hr was analyzed at the endpoint, CLD_GAPDH_6hr, in the positive analysis fitting direction relative to DMSO as the negative control and baseline of activity. Using a type of inducible reporter, gain-of-signal activity can be used to understand changes in the reporter gene as they relate to the gene GAPDH. Furthermore, this assay endpoint can be referred to as a secondary readout, because this assay has produced multiple assay endpoints where this one serves a background control function. To generalize the intended target to other relatable targets, this assay endpoint is annotated to the background measurement intended target family, where subfamily is baseline control.
Human hepatocyte cultures were treated daily for two consecutive days with fresh dosing solutions containing appropriate concentrations of the 320 ToxCast chemicals (chemical identities were blinded to CellzDirect and other ToxCast collaborators), vehicle control (0.2% DMSO), and positive control inducers as summarized in Table 1. Due to the large number of treatment groups and chemicals examined, the ToxCast chemicals were divided into two groups (spanning two independent cultures of hepatocytes from separate donor preparations (Hu778: ToxCast plates 1 and 2; Hu776: ToxCast plates 3 and 4). Each preparation of human hepatocyte cultures was treated with respective vehicle control, medium only control, set of six positive controls/reference chemicals for the five hepatic receptor pathways, and a subset of eight of the ToxCast chemicals (indoxacarb, pyrithiobac-sodium, norflurazon, cyhalofop-butyl, methomyl, thiram, acetochlor, and propiconazole). These replicate data, coupled with internal replicates designed within the blinded ToxCast chemical library, provided additional data to evaluate interindividual differences between hepatocyte preparations and their potential impact on chemical profiles.Cell morphology and integrity were evaluated using phase-contrast microscopy as an indicator of hepatocyte cell health (Tyson & Green, 1987). Cultures for each treatment group (i.e., media, vehicle [0.2% DMSO], positive control inducers [multiple concentrations], and the ToxCast chemicals [multiple concentrations]) were observed and cell morphology was assessed relative to vehicle control cultures at each harvest time point (0, 6, 24, or 48 h). […] Images were evaluated at the conclusion of the study to assess changes in cell integrity and account for the effects of chemical exposure on uncharacteristic changes in concentration-dependent gene expression profiles. The results from these determinations of apparent cytotoxicity were annotated (yes/no) alongside the corresponding qNPA data for reference.At the conclusion of each treatment period, hepatocyte cultures (96-well) were washed with 1 volume of HBSS, lysed by addition of 25 ul ArrayPlate lysis buffer (HTG, Tucson, AZ), and 70 ul/well of Denaturation Oil, denatured by incubation at 95C for 10 min, and frozen at approximately -70C until analysis by nuclease protection assay (qNPA) (Roberts et al., 2007). For qNPA analysis, cell lysates were thawed at 50C for approximately 30 min, qNPA probes were added, and samples were incubated at 95C for 10 min to begin the detection process by denaturing the target RNA, dissociating the duplexes and secondary structure hybridization. At the conclusion of the hybridization period, S1 nuclease reagent was added to each sample to digest all nonprotected nucleotides at 50C for 60-90 min. […]
Take `CS/C(C)=N/OC(=O)N(C)SN(C)C(=O)O/N=C(\C)SC`: the outcome was inactive.

For the compound `CC1COC(Cn2cncn2)(c2ccc(Oc3ccc(Cl)cc3)cc2Cl)O1` (centres undefined), the call was inactive.

Consider `CNC(=S)S`, for which the call was inactive.

Consider `CCCCNC(=O)n1c(NC(=O)OC)nc2ccccc21`, for which the outcome was inactive.

`CCOc1cc(Oc2ccc(C(F)(F)F)cc2Cl)ccc1[N+](=O)[O-]`: the call was inactive.

For the compound `COc1nc(C)nc(NC(=O)NS(=O)(=O)c2ccccc2Cl)n1`, the outcome was inactive.

`CCCCNC(=O)OCC#CI`: the compound was classed as inactive.

`Oc1ccccc1-c1ccccc1`: the compound was classed as inactive.

For the compound `CNC(=O)ON=CC(C)(C)SC`, the call was inactive.

As for `CC(Oc1ccc(Cl)cc1Cl)C(=O)O` (centres undefined), the compound was called inactive.

On to `N#Cc1nn(-c2c(Cl)cc(C(F)(F)F)cc2Cl)c(N)c1S(=O)C(F)(F)F` (centres undefined), for which the compound was classed as inactive.

With `OC(c1ccc(Cl)cc1)(c1cncnc1)c1ccccc1Cl` (centres undefined), the result was inactive.

Regarding `CCCCOC(=O)c1ccccc1C(=O)OCCCC`, the outcome was inactive.

In the case of `Cc1cc(Cl)ccc1OCC(=O)O`, the compound was classed as inactive.

Take `O=C(O)c1nc(Cl)ccc1Cl`: the call was inactive.

For the compound `CCOC(=O)C(Cl)Cc1cc(-n2nc(C)n(C(F)F)c2=O)c(F)cc1Cl` (centres undefined), the outcome was inactive.

In the case of `COc1nc(NC(C)C)nc(NC(C)C)n1`, the compound was classed as inactive.

Regarding `COC(=O)C(C)Oc1ccc(Oc2ccc(Cl)cc2Cl)cc1` (centres undefined), the compound was classed as inactive.

`CN(C)C(=S)SSC(=S)N(C)C`: the call was inactive.

For the compound `O=C(Nc1ccccc1)Nc1ccnc(Cl)c1`, the compound was classed as inactive.

On to `CC(C)(C)c1ccc(CSc2cnn(C(C)(C)C)c(=O)c2Cl)cc1`, for which the compound was classed as inactive.

Regarding `CCCCC(CC)COC(=O)c1ccccc1C(=O)OCC(CC)CCCC` (centres undefined), the call was inactive.

As for `O=C(O)COc1nc(Cl)c(Cl)cc1Cl`, the compound was classed as inactive.

Take `CC(C)Oc1cc(-n2nc(C(C)(C)C)oc2=O)c(Cl)cc1Cl`: the outcome was inactive.

With `CCOC(=O)CC(SP(=S)(OC)OC)C(=O)OCC` (centres undefined), the outcome was inactive.

Turning to `Cc1ccc(-c2c(Cl)nc(C#N)n2S(=O)(=O)N(C)C)cc1`, the compound was called inactive.

Consider `CO/C=C(/C(=O)OC)c1ccccc1Oc1cc(Oc2ccccc2C#N)ncn1`, for which the compound was called inactive.

As for `CC(C)C1(C)N=C(c2nc3ccccc3cc2C(=O)O)NC1=O` (centres undefined), the compound was classed as inactive.

In the case of `CCON=C(CC)C1=C(O)CC(c2c(C)cc(C)cc2C)CC1=O` (centres undefined), the result was inactive.

Consider `C=CCC1=C(C)[C@@H](OC(=O)[C@@H]2[C@@H](C=C(C)C)C2(C)C)CC1=O`, for which the result was inactive.

Regarding `COC(=O)N(OC)c1ccccc1COc1ccn(-c2ccc(Cl)cc2)n1`, the compound was called inactive.

With `COC(=O)C=C(C)OP(=O)(OC)OC`, the result was inactive.

Regarding `Cc1c(F)c(F)c(COC(=O)C2C(/C=C(\Cl)C(F)(F)F)C2(C)C)c(F)c1F` (centres undefined), the outcome was inactive.

For `N#Cc1cc(Br)c(O)c(Br)c1`, the call was inactive.

With `CCNc1nc(Cl)nc(NCC)n1`, the outcome was inactive.

For the compound `COP(=S)(OC)Oc1nc(Cl)c(Cl)cc1Cl`, the compound was classed as inactive.

Regarding `COc1nc(C)nc(NC(=O)NS(=O)(=O)c2ccccc2CCC(F)(F)F)n1`, the result was inactive.

Regarding `CCNc1nc(Cl)nc(NC(C)C)n1`, the result was inactive.

As for `C=CC1(C)OC(=O)N(c2cc(Cl)cc(Cl)c2)C1=O` (centres undefined), the result was inactive.
